Laboratory results reported in PubChem BioAssay (EPA / NIEHS).
Several values for one entry are separate records, joined by “and”; a condition that tells them apart may be missing. Equal entries are not always repeated. Results filed as inconclusive are left out. Activity calls are given as the source filed them. The calls were made as follows: active = hit-call score of the fitted dose curve at least 0.9, where 1 is the maximum; inconclusive = response in the unintended direction; inactive = score below 0.9.

The molecules below were run against human Phosphodiesterase 4A1 (PDE4A1), PDE4A (gene 5141) (UniProt P27815) (assay: NVS_ENZ_hPDE4A1: NovaScreen (NVS) Enzymatic Assay for human Phosphodiesterase 4A1 (PDE4A1) (AID 2283191)).
Sequence of human Phosphodiesterase 4A1 (PDE4A1), PDE4A (gene 5141) (P27815 whole entry, looked up): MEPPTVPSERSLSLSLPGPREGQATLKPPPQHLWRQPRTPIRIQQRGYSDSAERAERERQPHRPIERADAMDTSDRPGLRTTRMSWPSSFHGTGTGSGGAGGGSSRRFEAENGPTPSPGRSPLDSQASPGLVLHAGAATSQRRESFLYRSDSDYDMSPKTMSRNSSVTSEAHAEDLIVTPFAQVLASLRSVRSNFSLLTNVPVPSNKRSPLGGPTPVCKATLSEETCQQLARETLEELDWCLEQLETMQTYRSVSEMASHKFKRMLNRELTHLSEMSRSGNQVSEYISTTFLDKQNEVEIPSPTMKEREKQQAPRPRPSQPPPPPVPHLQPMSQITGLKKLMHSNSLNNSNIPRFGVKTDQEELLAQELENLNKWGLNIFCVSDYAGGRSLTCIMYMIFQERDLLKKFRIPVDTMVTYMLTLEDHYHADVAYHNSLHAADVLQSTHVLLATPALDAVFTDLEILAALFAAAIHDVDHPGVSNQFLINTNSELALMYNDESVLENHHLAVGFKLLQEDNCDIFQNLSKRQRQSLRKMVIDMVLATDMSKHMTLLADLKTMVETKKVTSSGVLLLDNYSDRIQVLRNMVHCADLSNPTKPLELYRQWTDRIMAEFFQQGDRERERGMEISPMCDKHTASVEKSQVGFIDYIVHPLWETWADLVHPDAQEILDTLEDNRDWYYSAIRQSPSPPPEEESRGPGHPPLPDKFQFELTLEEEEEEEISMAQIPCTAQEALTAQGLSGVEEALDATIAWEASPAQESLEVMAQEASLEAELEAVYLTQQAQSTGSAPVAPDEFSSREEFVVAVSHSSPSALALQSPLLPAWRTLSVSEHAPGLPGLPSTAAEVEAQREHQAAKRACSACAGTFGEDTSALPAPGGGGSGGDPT
Procedure: (§1) NVS_ENZ_hPDE4A1 is a biochemical, single-readout assay that uses extracted gene-proteins in a cell-free assay. Measurements were taken 1 hour after chemical dosing in a 384-well plate.NVS_ENZ_hPDE4A1 is one of one assay component(s) measured or calculated from the NVS_ENZ_hPDE4A1 assay. It is designed to make measurements of enzyme activity, a form of enzyme reporter, as detected with fluorescence intensity signals by Fluorescence and electrophoretic mobility shift technology.Data from the assay component NVS_ENZ_hPDE4A1 was analyzed into 1 assay endpoint. This assay endpoint, NVS_ENZ_hPDE4A1, was analyzed in the positive analysis fitting direction relative to DMSO as the negative control and baseline of activity. Using a type of enzyme reporter, loss-of-signal activity can be used to understand changes in the enzymatic activity as they relate to the gene PDE4A. Furthermore, this assay endpoint can be referred to as a primary readout, because this assay has produced multiple assay endpoints where this one serves a enzymatic activity function. To generalize the intended target to other relatable targets, this assay endpoint is annotated to the esterase intended target family, where the subfamily is phosphodiesterase.
Binding assays used specific radioligands (tritiated, iodinated) with non-radioactive competitive displacement ligands in agonist or antagonist protocols (as indicated) and various reference compounds and inhibitors to titrate specific binding to receptors and transporters. Most enzyme assays (CYPs, kinases, phosphatases, proteases, HDACs) used recombinant protein and specific substrates (fluorescence mostly, some colorimetric and radioactive) and inhibitors, followed by a biochemical separation of substrate and product. All assays for the biochemical HTS were initially run in duplicate at a single concentration (10 uM for CYP450 assays and 25 uM for all others). Assay-chemical combinations meeting a pre-defined threshold (e.g., 30% inhibition and other criteria defined below) were then run in singleton concentration-response format with maximum concentration of 20 uM for CYPs and 50 uM for all others. Each assay was run with positive and negative controls, and concurrent controls on every plate. The follow-up (secondary) screen tested active chemical-pairs in concentration series, as well as a few additional assays not tested in the primary screen, some selected negative inactives, and several cases re-run in the concentration series for confirmatory purposes.
With `COc1nn(CSP(=S)(OC)OC)c(=O)s1` the AC50 was 9.55 µM (active). For `O=S(=O)(O)C(F)(F)C(F)(F)C(F)(F)C(F)(F)C(F)(F)C(F)(F)C(F)(F)C(F)(F)F`, the AC50 was 5.35 µM (active). For `CCCN(CCOc1c(Cl)cc(Cl)cc1Cl)C(=O)n1ccnc1`, the AC50 was 7.79 µM (active). In the case of `COC(=O)c1ccccc1S(=O)(=O)NC(=O)N(C)c1nc(C)nc(OC)n1`, the AC50 is reported as 25 µM (active). `CC(C)(C)C(O)C(Oc1ccc(Cl)cc1)n1cncn1` (centres undefined) was tested, and the outcome was “inactive”. In the case of `CCOc1nc(NC)nc(NC(=O)NS(=O)(=O)c2ccccc2C(=O)OC)n1`, the AC50 is reported as 14.8 µM (active). With `COP(=S)(OC)Oc1ccc([N+](=O)[O-])cc1` the outcome was “inactive”. For `Oc1ccc(Cl)cc1Cc1ccccc1`, the outcome was “inactive”.

These molecules were tested against cAMP-dependent protein kinase catalytic subunit alpha (Homo sapiens) (UniProt P17612) (assay: NVS_ENZ_hPKA: NovaScreen (NVS) Enzymatic Assay for human Protein Kinase A (PKA) (AID 2283192)).
Procedure: as §1, with “NVS_ENZ_hPKA” for “NVS_ENZ_hPDE4A1”, “plate.NVS_ENZ_hPKA” for “plate.NVS_ENZ_hPDE4A1”, “NVS_ENZ_hPKA,” for “NVS_ENZ_hPDE4A1,”, “PRKACA.” for “PDE4A.”, “kinase” for “esterase”, “serine/threonine kinase.” for “phosphodiesterase.”
Binding assays used specific radioligands (tritiated, iodinated) with non-radioactive competitive displacement ligands in agonist or antagonist protocols (as indicated) and various reference compounds and inhibitors to titrate specific binding to receptors and transporters. Most enzyme assays (CYPs, kinases, phosphatases, proteases, HDACs) used recombinant protein and specific substrates (fluorescence mostly, some colorimetric and radioactive) and inhibitors, followed by a biochemical separation of substrate and product. All assays for the biochemical HTS were initially run in duplicate at a single concentration (10 uM for CYP450 assays and 25 uM for all others). […]
`O=S(=O)(O)C(F)(F)C(F)(F)C(F)(F)C(F)(F)C(F)(F)C(F)(F)C(F)(F)C(F)(F)F` was tested, and the AC50 was 36.3 µM (active) and 47.7 µM (active). With `O=C(O)C(F)(F)C(F)(F)C(F)(F)C(F)(F)C(F)(F)C(F)(F)C(F)(F)F` the outcome was “inactive”. `COC(=O)c1ccccc1S(=O)(=O)NC(=O)N(C)c1nc(C)nc(OC)n1` was tested, and the outcome was “inactive”.

Each molecule was assayed against human Phosphodiesterase 5 (PDE5), PDE5A (gene 8654) (UniProt O76074) (assay: NVS_ENZ_hPDE5: NovaScreen (NVS) Enzymatic Assay for human Phosphodiesterase 5 (PDE5) (AID 2283194)).
Summary of the method: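 Recombinant human PDE5 with specific substrate, read 1 h after dosing by fluorescence with electrophoretic mobility-shift separation of substrate and product. Initial single-concentration duplicate screen at 25 uM, actives followed in concentration series; loss of activity versus DMSO.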
With `O=S(=O)(O)C(F)(F)C(F)(F)C(F)(F)C(F)(F)C(F)(F)C(F)(F)C(F)(F)C(F)(F)F` the AC50 was 25 µM (active) and 21.9 µM (active). With `CCCN(CCOc1c(Cl)cc(Cl)cc1Cl)C(=O)n1ccnc1` the AC50 was 9.58 µM (active). With `CC(C)(C)C(O)C(Oc1ccc(Cl)cc1)n1cncn1` (centres undefined) the outcome was “inactive”. With `Cc1[nH]c(=O)n(C(C)(C)C)c(=O)c1Cl` the AC50 was 9.17 µM (active). In the case of `Oc1ccc(Cl)cc1Cc1ccccc1`, the outcome is reported as “inactive”. `N#Cc1c(Cl)c(Cl)c(Cl)c(C#N)c1Cl` was tested, and the AC50 was 31.8 µM (active). For `Oc1cc(Cl)ccc1Oc1ccc(Cl)cc1Cl`, the outcome was “inactive”.

Each molecule was assayed against human Phosphodiesterase 10 (PDE10), PDE10A (gene 10846) (UniProt Q9Y233) (assay: NVS_ENZ_hPDE10: NovaScreen (NVS) Enzymatic Assay for human Phosphodiesterase 10 (PDE10) (AID 2283195)).
Sequence of human Phosphodiesterase 10 (PDE10), PDE10A (gene 10846) (Q9Y233 whole entry, looked up): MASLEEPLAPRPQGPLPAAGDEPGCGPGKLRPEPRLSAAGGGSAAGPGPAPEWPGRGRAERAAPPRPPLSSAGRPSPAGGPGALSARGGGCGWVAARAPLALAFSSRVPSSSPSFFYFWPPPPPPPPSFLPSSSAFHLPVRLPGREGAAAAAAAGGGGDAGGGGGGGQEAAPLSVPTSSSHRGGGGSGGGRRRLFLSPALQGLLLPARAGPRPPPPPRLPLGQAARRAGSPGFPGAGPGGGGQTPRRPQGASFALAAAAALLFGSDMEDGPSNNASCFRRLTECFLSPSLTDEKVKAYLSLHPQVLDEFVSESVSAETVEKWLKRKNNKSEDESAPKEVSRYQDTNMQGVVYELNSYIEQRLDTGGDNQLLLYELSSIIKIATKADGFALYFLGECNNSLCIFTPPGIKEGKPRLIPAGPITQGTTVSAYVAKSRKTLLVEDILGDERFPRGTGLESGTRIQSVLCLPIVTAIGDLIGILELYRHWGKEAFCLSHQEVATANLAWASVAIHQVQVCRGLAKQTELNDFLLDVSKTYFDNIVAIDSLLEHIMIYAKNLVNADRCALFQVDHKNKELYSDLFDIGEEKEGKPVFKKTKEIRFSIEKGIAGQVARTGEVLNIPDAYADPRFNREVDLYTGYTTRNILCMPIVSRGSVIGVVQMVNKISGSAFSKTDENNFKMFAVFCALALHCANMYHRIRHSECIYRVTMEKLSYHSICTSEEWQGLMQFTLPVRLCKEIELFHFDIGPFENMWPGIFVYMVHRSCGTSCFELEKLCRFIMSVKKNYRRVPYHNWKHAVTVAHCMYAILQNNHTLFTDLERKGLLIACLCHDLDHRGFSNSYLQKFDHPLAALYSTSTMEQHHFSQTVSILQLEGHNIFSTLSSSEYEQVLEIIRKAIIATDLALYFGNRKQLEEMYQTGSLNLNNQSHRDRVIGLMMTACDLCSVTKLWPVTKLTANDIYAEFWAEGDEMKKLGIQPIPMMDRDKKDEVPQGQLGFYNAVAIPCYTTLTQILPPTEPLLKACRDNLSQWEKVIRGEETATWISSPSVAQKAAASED
Summary of the method: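 Fluorescence/mobility-shift readout of PDE10A enzyme activity, taken 1 h post-dosing. Primary screen in duplicate at 25 uM; actives (e.g. ≥30% inhibition) retested as singleton concentration-response, top concentration 50 uM.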
With `O=S(=O)(O)C(F)(F)C(F)(F)C(F)(F)C(F)(F)C(F)(F)C(F)(F)C(F)(F)C(F)(F)F` the outcome was “inactive”. With `CC(C)(C)C(O)C(Oc1ccc(Cl)cc1)n1cncn1` (centres undefined) the outcome was “inactive”. In the case of `N#Cc1c(Cl)c(Cl)c(Cl)c(C#N)c1Cl`, the outcome is reported as “inactive”.

The molecules below were run against human Phosphoinositide 3-kinase alpha (PI3Ka), PIK3CA (gene 5290) (UniProt P42336) (assay: NVS_ENZ_hPI3Ka: NovaScreen (NVS) Enzymatic Assay for human Phosphoinositide 3-kinase alpha (PI3Ka) (AID 2283196)).
Sequence of human Phosphoinositide 3-kinase alpha (PI3Ka), PIK3CA (gene 5290) (P42336 whole entry, looked up): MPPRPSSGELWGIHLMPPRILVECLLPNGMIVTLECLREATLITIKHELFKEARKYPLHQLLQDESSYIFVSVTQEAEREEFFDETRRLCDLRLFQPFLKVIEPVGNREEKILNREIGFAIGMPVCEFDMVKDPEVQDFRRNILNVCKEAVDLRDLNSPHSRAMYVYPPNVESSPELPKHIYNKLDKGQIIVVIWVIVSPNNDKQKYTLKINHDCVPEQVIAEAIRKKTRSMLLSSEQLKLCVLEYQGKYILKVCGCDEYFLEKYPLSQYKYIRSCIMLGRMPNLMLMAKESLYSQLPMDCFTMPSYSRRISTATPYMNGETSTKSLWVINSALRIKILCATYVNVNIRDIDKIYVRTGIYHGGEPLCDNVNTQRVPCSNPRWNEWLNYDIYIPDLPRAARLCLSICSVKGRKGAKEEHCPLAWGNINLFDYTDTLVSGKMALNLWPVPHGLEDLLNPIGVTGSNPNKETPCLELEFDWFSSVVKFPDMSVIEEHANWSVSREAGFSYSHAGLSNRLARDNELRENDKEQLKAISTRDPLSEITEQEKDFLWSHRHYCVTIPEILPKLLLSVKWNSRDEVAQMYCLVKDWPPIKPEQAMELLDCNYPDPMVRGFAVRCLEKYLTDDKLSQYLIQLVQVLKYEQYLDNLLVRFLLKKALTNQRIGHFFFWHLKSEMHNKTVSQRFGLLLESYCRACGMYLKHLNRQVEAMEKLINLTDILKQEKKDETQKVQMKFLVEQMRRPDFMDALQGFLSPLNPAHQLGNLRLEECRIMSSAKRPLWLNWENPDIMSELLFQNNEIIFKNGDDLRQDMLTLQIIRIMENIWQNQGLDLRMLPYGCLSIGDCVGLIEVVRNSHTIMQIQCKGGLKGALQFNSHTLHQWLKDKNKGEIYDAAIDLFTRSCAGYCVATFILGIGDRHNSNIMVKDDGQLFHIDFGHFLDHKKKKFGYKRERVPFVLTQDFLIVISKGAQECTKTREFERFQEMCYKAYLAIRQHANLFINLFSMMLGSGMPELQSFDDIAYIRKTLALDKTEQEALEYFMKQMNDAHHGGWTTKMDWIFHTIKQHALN
Summary of the method: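 Chemicals were first screened at 25 uM in duplicate, then hits were run as concentration series up to 50 uM. Enzyme activity was measured by fluorescence after mobility-shift separation, with loss of signal relative to DMSO taken as activity.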
For `O=S(=O)(O)C(F)(F)C(F)(F)C(F)(F)C(F)(F)C(F)(F)C(F)(F)C(F)(F)C(F)(F)F`, the AC50 was 6.79 µM (active) and 4.5 µM (active) and 8.3 µM (active). For `CCN(CC)C(=O)SCc1ccc(Cl)cc1`, the outcome was “inactive”. `O=C(O)C(F)(F)C(F)(F)C(F)(F)C(F)(F)C(F)(F)C(F)(F)C(F)(F)F` was tested, and the AC50 was 11.3 µM (active). `O=[N+]([O-])/N=C1\NCCN1Cc1ccc(Cl)nc1` was tested, and the outcome was “inactive”. For `CCS(=O)(=O)c1cccnc1S(=O)(=O)NC(=O)Nc1nc(OC)cc(OC)n1`, the outcome was “inactive”. `CC[C@H](C)[C@H]1O[C@]2(C=C[C@@H]1C)C[C@@H]1C[C@@H](C/C=C(\C)[C@@H](O[C@H]3C[C@H](OC)[C@@H](O[C@H]4C[C@H](OC)[C@@H](O)[C@H](C)O4)[C@H](C)O3)[C@@H](C)/C=C/C=C3\CO[C@@H]4[C@H](O)C(C)=C[C@@H](C(=O)O1)[C@]34O)O2` (tested in a mixture with another compound) was tested, and the AC50 was 5.57 µM (active). In the case of `Oc1ccc(Cl)cc1Cc1ccccc1`, the outcome is reported as “inactive”. With `N#Cc1c(Cl)c(Cl)c(Cl)c(C#N)c1Cl` the AC50 was 33.1 µM (active).
